Most compounds without a hit are left out; they make up all but 1.1% or so of the library.
AGP1 TOR yeast: modulators of TOR pathway AGP1-GFP in S. cerevisiae; S. cerevisiae AGP1-GFP multiplex flow cytometry, 3 h; GFP as percent of DMSO wells; GFP response vs DMSO, % at 10 µM; 0.02% of 320,000 active; AID 2066;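 active = GFP response relative to DMSO above a set limit, near screen average plus 3 SD, cut at about 150% in these data; inconclusive = fewer than 70 cells counted for the yeast strain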;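 note: median GFP channel fluorescence of the gated AGP1 strain per well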
LAP4-GFP MLPCN: yeast TOR pathway LAP4-GFP modulation. S. cerevisiae LAP4-GFP multiplex, flow cytometry GFP, 3 h; median GFP as percent of DMSO wells. 0.34% of 320,000 active. GFP response vs DMSO, % at 10 µM. AID 2023;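 active = GFP response vs DMSO above a set limit, about the screen mean plus 3 SD, cut at about 150% in these data; inconclusive = under 70 cell events counted for the yeast strain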
RPL19A TOR yeast: yeast TOR pathway RPL19A-GFP modulation; percent response vs DMSO, % at 10 µM; 0.3% of 330,000 active; S. cerevisiae RPL19A-GFP strain, flow cytometry, 3 h; active compounds read low; AID 2025;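 active = percent response vs DMSO below 50%; inconclusive = fewer than 70 events counted for the yeast strain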;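 note: median channel GFP fluorescence of the barcoded RPL19A-GFP strain; lower means less RPL19A-GFP as with rapamycin TOR inhibition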
VLA-4 inh: inhibition in a human VLA-4 binding assay. inhibition, % (about 7 µM as worked out from the volumes in the protocol). P13612. 0.2% of 330,000 active. VLA-4 expressing cells, ligand binding flow cytometry; in the data active = inhibition above about 50%
Target sequence (P13612 whole entry, looked up): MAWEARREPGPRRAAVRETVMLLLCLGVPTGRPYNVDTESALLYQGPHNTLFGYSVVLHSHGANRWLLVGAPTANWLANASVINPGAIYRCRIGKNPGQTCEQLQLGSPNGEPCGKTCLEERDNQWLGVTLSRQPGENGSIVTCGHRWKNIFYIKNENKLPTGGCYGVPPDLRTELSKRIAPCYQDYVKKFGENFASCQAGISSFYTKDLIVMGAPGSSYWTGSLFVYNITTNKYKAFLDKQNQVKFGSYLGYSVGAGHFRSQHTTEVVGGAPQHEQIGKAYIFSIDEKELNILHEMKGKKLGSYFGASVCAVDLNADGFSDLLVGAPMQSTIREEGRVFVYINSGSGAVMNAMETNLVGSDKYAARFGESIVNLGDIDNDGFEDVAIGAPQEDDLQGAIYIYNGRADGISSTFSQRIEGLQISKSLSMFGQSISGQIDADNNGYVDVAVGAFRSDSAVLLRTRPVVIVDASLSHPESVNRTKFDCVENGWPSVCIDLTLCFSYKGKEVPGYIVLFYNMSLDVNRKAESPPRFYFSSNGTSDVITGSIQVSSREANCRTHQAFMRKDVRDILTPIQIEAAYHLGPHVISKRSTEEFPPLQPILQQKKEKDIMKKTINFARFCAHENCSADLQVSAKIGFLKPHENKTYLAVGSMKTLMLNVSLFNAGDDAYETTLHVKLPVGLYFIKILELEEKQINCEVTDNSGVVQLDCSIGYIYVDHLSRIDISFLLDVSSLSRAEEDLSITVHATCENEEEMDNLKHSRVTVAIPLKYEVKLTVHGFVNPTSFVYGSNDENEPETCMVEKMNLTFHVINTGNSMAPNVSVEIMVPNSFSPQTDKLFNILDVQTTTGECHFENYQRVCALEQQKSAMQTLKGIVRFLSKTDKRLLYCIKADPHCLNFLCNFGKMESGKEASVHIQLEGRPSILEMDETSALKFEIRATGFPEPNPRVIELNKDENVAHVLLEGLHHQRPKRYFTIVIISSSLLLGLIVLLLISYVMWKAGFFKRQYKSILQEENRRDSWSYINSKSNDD
CIT2 TOR yeast: modulators of TOR pathway CIT2-GFP in S. cerevisiae. S. cerevisiae CIT2-GFP strain, flow cytometry, 3 h; 100 means same as DMSO wells. AID 2029. 0.065% of 320,000 active. GFP response vs DMSO, % at 10 µM;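 active = GFP response relative to DMSO above a set limit, near the screen mean plus 3 SD, cut at about 150% in these data; inconclusive = Fewer than 70 cells measured for a yeast strain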;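 note: ratio of well median GFP fluorescence to mean of DMSO wells on the plate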
MEP2 TOR yeast: modulators of TOR pathway MEP2-GFP in S. cerevisiae; S. cerevisiae MEP2-GFP strain, flow cytometry GFP, 3 h; 100% = DMSO control level; GFP response vs DMSO, % at 10 µM; 0.51% of 330,000 active;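 active = GFP response versus DMSO above a set limit, roughly screen mean plus 3 SD, cut at about 180% in these data; inconclusive = fewer than 70 cells counted for a yeast strain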;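 note: median GFP fluorescence of the barcode-gated MEP2-GFP cells per well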
Numbers stand for hits; n = inactive; u = inconclusive; x = no result given; + = active, no number; [ ] = remark or other dose.

SMILES	AGP1 TOR yeast	LAP4-GFP MLPCN	RPL19A TOR yeast	VLA-4 inh	CIT2 TOR yeast	MEP2 TOR yeast
CCN(CC(=O)NCc1ccc(F)cc1)C(=O)CCNS(=O)(=O)c1cccc(C)c1	n	n	n	n	n	n
CCC1CCCCN1C(=O)CSC1=NN2CCCC(=O)N=C2S1 (configuration not stated)	n	n	n	n	n	n
CCSc1nnc(Cc2cc(=O)[nH]c(=O)[nH]2)n1-c1ccc(F)cc1	n	n	n	n	n	n
CC[C@@H]1C=C(C(=O)O)[C@H](c2ccc(C#N)cc2)N1S(=O)(=O)c1ccc(C)cc1	n	n	n	n	n	n
O=C(/C=C/c1ccco1)Oc1cc(Br)cc(/C=N/NC(=O)c2ccccc2O)c1	n	n	37.0[may fluoresce violet]	n	u	295.6[may fluoresce violet]
O=[N+]([O-])/C=C/c1c(OCc2ccccc2)ccc2ccccc12	n	180.7	n	n	n	n
Cn1c(N2CCCC2)nc2c1c(=O)n(Cc1ccc(Cl)cc1)c(=O)n2C	n	161.9	n	n	n	n
COc1ccc(/C=C/C(=O)NC(=S)N2CCSCC2)cc1	257.1[may fluoresce green]	+[may fluoresce green]	n	n	x	+[may fluoresce green]
C#CCn1c(O)c(N=NC(=O)CNC(=O)c2cccnc2)c2ccccc21	n	n	n	n	n	n
Cc1ccc2c(c1)C1CN(C)CCC1N2C(=O)c1ccc(Cl)c(S(=O)(=O)N2CCOCC2)c1 (configuration not stated)	n	150.1	n	n	n	n
COc1ccccc1CNC(=O)CCC(=O)N1Cc2cccc(OC)c2Oc2ncccc21	u	n	13.8[may fluoresce violet]	n	u	n
CCNC(=S)NNC(=O)c1cc(-c2cccc(OC)c2)nc2ccccc12	n	n	n	n	n	n
O=c1oc(-c2cccc(Cl)c2)nc2c1cnn2-c1ccccc1	n	n	n	n	u	207.6[may fluoresce violet]
O=C(O/N=C(\c1ccccc1)c1ccncc1)c1ccccc1Cl	n	152.0	n	n	n	n
CC(=O)N1CCC2(CC1)CC(=O)c1cc(Cl)ccc1O2	n	n	n	n	n	n
CCNC(=S)NNC(=O)c1cc(-c2ccc(OCC)cc2)nc2ccccc12	u	n	22.2[may fluoresce violet]	n	u	361.3[may fluoresce violet]
COCCNC(=O)C(=O)Nc1cc2c3c(c1)CC(=O)N3CCC2	n	n	n	n	u	226.3[may fluoresce violet]
O=[N+]([O-])c1cc(C(F)(F)F)ccc1NCCc1ccccn1	n	219.0	n	n	n	n
CCCn1c(=O)[nH]c(=O)c2c1nc(-c1ccc(OC(F)(F)C(F)C(F)(F)F)cc1)n2CCOC (configuration not stated)	n	n	n	n	u	178.7[may fluoresce violet]
N#C/C(=C\c1ccc(F)c(Br)c1)C(=O)NC1CC1	n	n	n	n	n	n
O=[N+]([O-])c1cccc(N/N=C/c2cc([N+](=O)[O-])ccc2O)c1	n	n	n	n	n	n
Cn1c(=O)c2c(nc(SCCN3CCCCC3)n2Cc2ccccc2)n(C)c1=O	u	n	23.3[may fluoresce violet]	n	u	280.5[may fluoresce violet]
COCCNC(=O)c1c(N)n(CCCn2ccnc2)c2nc3ccccc3nc12	u	n	44[may fluoresce violet]	n	u	224[may fluoresce violet]
O=C(COc1ccccc1Cl)Nc1nc(-c2ccncc2)cs1	n	n	n	n	n	n
O=C(O)C1(c2ccccc2)CCN(S(=O)(=O)c2ccc(Cl)cc2)CC1	n	n	n	n	n	n
SMILES	AGP1 TOR yeast	LAP4-GFP MLPCN	RPL19A TOR yeast	VLA-4 inh	CIT2 TOR yeast	MEP2 TOR yeast
Cc1ccccc1CNc1nnnn1C	u	n	49.5[may fluoresce violet]	n	u	n
Cc1ccc2c(c1)N(C(=O)CCC(=O)N1CCC(C(N)=O)CC1)CC(C)O2 (configuration not stated)	n	n	n	n	n	n
N/C(=N\OC(=O)c1ccc(Cl)cc1)c1ccn[nH]1	n	n	n	n	152.1	n
COc1ccccc1C(=O)Nc1cc(C)ccc1NC(=O)c1ccco1	n	n	n	n	n	n
CCC1CCCCN1C(=O)c1ccc(OC2CCN(C(=O)CCOC)CC2)cc1 (configuration not stated)	n	n	n	n	n	n
CCOC(=O)CC1C(=O)NCCN1S(=O)(=O)c1ccc(NC(C)=O)cc1 (configuration not stated)	n	n	n	n	150.4[may fluoresce green]	n
CCOc1cc(/C=C2\C(=N)N3N=C(S(=O)(=O)CC)SC3=NC2=O)ccc1OC(=O)c1ccco1	n	n	47.3	n	n	n
C#CCOCCOCCOCCNc1nc(N2CCN(C(=O)CCCCCCCCCCNC(=O)[C@H](CCCCN)n3cc(C[C@@H](C)CC)nn3)CC2)nc(N2CCN(C(=O)CCCCCCCCCCNC(=O)[C@H](CCCCN)n3cc(C[C@@H](C)CC)nn3)CC2)n1	n	216	n	n	n	n
O=S(=O)(c1ccccc1)N1N=C(c2cccs2)CC1c1ccc(F)cc1 (configuration not stated)	n	n	n	n	n	n
Cn1c2ccc(F)cc2c2ncn(Cc3ccco3)c(=O)c21	n	n	n	x	n	n
Cc1cc(-c2csc(NC(=O)c3cc4ccccc4o3)n2)c(C)n1C	n	n	n	n	n	n
CS(=O)(=O)c1ccc(-n2nnc3ccccc32)c([N+](=O)[O-])c1	n	n	n	n	n	n
CCOC(=O)C1=C(Cc2ccc(F)cc2)C(=O)c2ccccc2C1=O	n	155.1	n	n	n	n
COc1ccc(N2C3=C(C(=O)CC(C)(C)C3)C(c3ccccc3OC)C3=C2CC(C)(C)CC3=O)cc1	n	n	n	n	n	n
O=C(OCc1ccc(F)cc1)c1cc2ccccc2cc1O	n	n	n	n	n	n
COc1ccc2oc(=N)c(C(=O)Nc3ccccc3Cl)cc2c1	n	n	n	n	n	n
CCOC(=O)C(=CNNc1cccc(Cl)c1)C(=O)OCC	n	154	n	n	n	n
CCOc1ccc2nc(Cl)c(/C=C/C(=O)c3ccco3)cc2c1	x	n	37.4[may fluoresce violet]	n	u	506.9[may fluoresce violet]
CCOC(=O)c1c(NC2=NS(=O)(=O)c3ccccc32)sc2c1CCCCC2	n	n	n	n	n	n
COc1ccccc1NC(=S)NCCc1c[nH]c2ccccc12	u	n	x	n	u	261.8[may fluoresce violet]
O=C(CCCc1nc(-c2ccc(Cl)cc2)no1)N1CCOCC1	u	n	16.9[may fluoresce violet]	n	u	305.3[may fluoresce violet]
O=c1c(-c2cccc([N+](=O)[O-])c2)[n+]([O-])c2ccccc2n1O	n	n	n	n	n	n
COC(=O)c1c(-c2c(Cl)cccc2Cl)noc1NC(=O)NN1CCCCC1	n	n	n	n	n	n
NS(=O)(=O)c1ccc(N/N=C/c2cn(-c3ccccc3)nc2-c2cccs2)c([N+](=O)[O-])c1	u	n	18.9[may fluoresce violet]	n	u	221.1[may fluoresce violet]
O=C(Nc1ccc(S(=O)(=O)N2CCCCC2)cc1)c1ccc(CN2CCOCC2)cc1	n	n	n	n	n	n
O=C(COc1ccc(Br)cc1)Nc1ccccc1N1CCCC1	n	n	n	n	u	528.7[may fluoresce violet]
COc1ccc(NC(=O)CN(C)C(=O)C(C)Oc2ccc(Br)cc2)cc1 (configuration not stated)	n	n	n	n	n	n

Compound activity deposited in PubChem BioAssay by NMMLSC.
